# The whole screen tested about 2,700 compounds, of which about 160 (5.9%) showed an effect of 50% or more. This excerpt belongs to a sample that is enriched for strong results.
# Molecular target: Nonstructural protein 3 (Zika virus) (UniProt A0A024AXB9)
# Sequence (A0A024AXB9 as listed by the source): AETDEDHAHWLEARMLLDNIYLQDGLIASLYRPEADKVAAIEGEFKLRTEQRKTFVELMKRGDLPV
smiles,measurement,setting,value
N=C(N)NCCC[C@H](NC(=O)c1nccs1)C(=O)N[C@@H](CCCCN)C(=O)N[C@@H](C(N)=O)c1ccc(OCc2ccc(C(F)(F)F)cc2)cc1,inhibition,"PRVABC59, Concentration 15.0 uM, Number of replicates 1.0",91.8%
same,inhibition,"PRVABC59, Concentration 49.5 uM, Number of replicates 2.0, Standard deviation 0.021859715861266255 %",94.6%
same,inhibition,"PRVABC59, Concentration 49.5 uM, Number of replicates 2.0, Standard deviation 0.024233426369399808 %",96.9%
same,inhibition,"PRVABC59, Concentration 49.5 uM, Number of replicates 2.0, Standard deviation 0.10948739718766008 %",93.8%
same,inhibition,"PRVABC59, Concentration 49.5 uM, Number of replicates 2.0, Standard deviation 0.1218738502028297 %",97.5%
same,inhibition,"PRVABC59, Concentration 49.5 uM, Number of replicates 2.0, Standard deviation 0.12395624169405596 %",92.6%
same,inhibition,"PRVABC59, Concentration 49.5 uM, Number of replicates 2.0, Standard deviation 0.12648640130386196 %",91.3%
same,inhibition,"PRVABC59, Concentration 49.5 uM, Number of replicates 2.0, Standard deviation 0.127991549557883 %",97.2%
same,inhibition,"PRVABC59, Concentration 49.5 uM, Number of replicates 2.0, Standard deviation 0.13878114277667186 %",95.3%
same,inhibition,"PRVABC59, Concentration 49.5 uM, Number of replicates 2.0, Standard deviation 0.18792773988825517 %",89.4%
same,inhibition,"PRVABC59, Concentration 49.5 uM, Number of replicates 2.0, Standard deviation 0.2282484497468692 %",91.2%
same,inhibition,"PRVABC59, Concentration 49.5 uM, Number of replicates 2.0, Standard deviation 0.23805618998274827 %",97%
same,inhibition,"PRVABC59, Concentration 49.5 uM, Number of replicates 2.0, Standard deviation 0.25515230043791925 %",95.5%
same,inhibition,"PRVABC59, Concentration 49.5 uM, Number of replicates 2.0, Standard deviation 0.3144519047683829 %",85.9%
same,inhibition,"PRVABC59, Concentration 49.5 uM, Number of replicates 2.0, Standard deviation 0.8044343068166325 %",87.1%
same,inhibition,"PRVABC59, Concentration 49.5 uM, Number of replicates 2.0, Standard deviation 1.112040214687694 %",90.3%
same,inhibition,"PRVABC59, Concentration 49.5 uM, Number of replicates 2.0, Standard deviation 1.1256998397026805 %",90.4%
same,inhibition,"PRVABC59, Concentration 49.5 uM, Number of replicates 2.0, Standard deviation 1.7230548786677078 %",84.5%
same,inhibition,"PRVABC59, Concentration 49.5 uM, Number of replicates 2.0, Standard deviation 1.876040520916915 %",90.3%
same,inhibition,"PRVABC59, Concentration 49.8 uM, Number of replicates 2.0, Standard deviation 1.8581405857669444 %",97.9%
same,inhibition,"PRVABC59, Concentration 49.95 uM, Number of replicates 2.0, Standard deviation 2.309253478244507 %",87.4%
same,inhibition,"PRVABC59, Concentration 50.0 uM, Number of replicates 2.0, Standard deviation 0.36743959706585505 %",88.7%
same,inhibition,"PRVABC59, Concentration 99.01 uM, Number of replicates 2.0, Standard deviation 0.0 %",93.4%
same,inhibition,"PRVABC59, Concentration 99.01 uM, Number of replicates 2.0, Standard deviation 0.012046580828777775 %",94.9%
same,inhibition,"PRVABC59, Concentration 99.01 uM, Number of replicates 2.0, Standard deviation 0.02911571730090177 %",93.7%
same,inhibition,"PRVABC59, Concentration 99.01 uM, Number of replicates 2.0, Standard deviation 0.06378807510947981 %",97.6%
same,inhibition,"PRVABC59, Concentration 99.01 uM, Number of replicates 2.0, Standard deviation 0.067278508515758 %",98.8%
same,inhibition,"PRVABC59, Concentration 99.01 uM, Number of replicates 2.0, Standard deviation 0.0706826251762859 %",98.7%
same,inhibition,"PRVABC59, Concentration 99.01 uM, Number of replicates 2.0, Standard deviation 0.071545792633789 %",97.3%
same,inhibition,"PRVABC59, Concentration 99.01 uM, Number of replicates 2.0, Standard deviation 0.07721572387026257 %",95.8%
same,inhibition,"PRVABC59, Concentration 99.01 uM, Number of replicates 2.0, Standard deviation 0.10372575440882682 %",99%
same,inhibition,"PRVABC59, Concentration 99.01 uM, Number of replicates 2.0, Standard deviation 0.10948739718766008 %",97%
same,inhibition,"PRVABC59, Concentration 99.01 uM, Number of replicates 2.0, Standard deviation 0.11599352189858977 %",97.7%
same,inhibition,"PRVABC59, Concentration 99.01 uM, Number of replicates 2.0, Standard deviation 0.1471970254873272 %",98.8%
same,inhibition,"PRVABC59, Concentration 99.01 uM, Number of replicates 2.0, Standard deviation 0.27009049224933246 %",94.8%
same,inhibition,"PRVABC59, Concentration 99.01 uM, Number of replicates 2.0, Standard deviation 0.8601032130289737 %",94.3%
same,inhibition,"PRVABC59, Concentration 99.01 uM, Number of replicates 2.0, Standard deviation 0.9406367368140138 %",94.2%
same,inhibition,"PRVABC59, Concentration 99.01 uM, Number of replicates 2.0, Standard deviation 1.3348561042489029 %",88.7%
same,inhibition,"PRVABC59, Concentration 99.01 uM, Number of replicates 2.0, Standard deviation 1.4059433391708933 %",94.2%
same,inhibition,"PRVABC59, Concentration 99.01 uM, Number of replicates 2.0, Standard deviation 1.7588979073405244 %",89.5%
same,inhibition,"PRVABC59, Concentration 99.5 uM, Number of replicates 2.0, Standard deviation 0.12741970111728718 %",93.3%
same,inhibition,"PRVABC59, Concentration 99.5 uM, Number of replicates 2.0, Standard deviation 0.16892187143335857 %",101%
same,inhibition,"PRVABC59, Concentration 99.9 uM, Number of replicates 2.0, Standard deviation 1.5690280406728871 %",94.6%
same,inhibition,"PRVABC59, Concentration 100.0 uM, Number of replicates 2.0, Standard deviation 4.458993610342439 %",98%
same,inhibition,"PRVABC59, Concentration 198.0 uM, Number of replicates 2.0, Standard deviation 0.0026488451352126683 %",96.7%
same,inhibition,"PRVABC59, Concentration 198.0 uM, Number of replicates 2.0, Standard deviation 0.013907785659018856 %",98.8%
same,inhibition,"PRVABC59, Concentration 198.0 uM, Number of replicates 2.0, Standard deviation 0.021082865149513456 %",97.6%
same,inhibition,"PRVABC59, Concentration 198.0 uM, Number of replicates 2.0, Standard deviation 0.03251443916482027 %",97.8%
same,inhibition,"PRVABC59, Concentration 198.0 uM, Number of replicates 2.0, Standard deviation 0.03514709991020475 %",97.2%
same,inhibition,"PRVABC59, Concentration 198.0 uM, Number of replicates 2.0, Standard deviation 0.0599254007371534 %",99.1%
same,inhibition,"PRVABC59, Concentration 198.0 uM, Number of replicates 2.0, Standard deviation 0.06866497124437239 %",99.6%
same,inhibition,"PRVABC59, Concentration 198.0 uM, Number of replicates 2.0, Standard deviation 0.07418384817578288 %",97.3%
same,inhibition,"PRVABC59, Concentration 198.0 uM, Number of replicates 2.0, Standard deviation 0.0745722735316593 %",98.9%
same,inhibition,"PRVABC59, Concentration 198.0 uM, Number of replicates 2.0, Standard deviation 0.07483122376891023 %",96.4%
same,inhibition,"PRVABC59, Concentration 198.0 uM, Number of replicates 2.0, Standard deviation 0.07712401232790286 %",99.5%
same,inhibition,"PRVABC59, Concentration 198.0 uM, Number of replicates 2.0, Standard deviation 0.08816716098733327 %",99.7%
same,inhibition,"PRVABC59, Concentration 198.0 uM, Number of replicates 2.0, Standard deviation 0.09263944737652126 %",98.7%
same,inhibition,"PRVABC59, Concentration 198.0 uM, Number of replicates 2.0, Standard deviation 0.09449525741015294 %",99.7%
same,inhibition,"PRVABC59, Concentration 198.0 uM, Number of replicates 2.0, Standard deviation 0.3759148225392137 %",97%
same,inhibition,"PRVABC59, Concentration 198.0 uM, Number of replicates 2.0, Standard deviation 0.4983928899622956 %",97.6%
same,inhibition,"PRVABC59, Concentration 198.0 uM, Number of replicates 2.0, Standard deviation 0.5225777631622108 %",97.2%
same,inhibition,"PRVABC59, Concentration 198.0 uM, Number of replicates 2.0, Standard deviation 0.6944775623239552 %",94.7%
same,inhibition,"PRVABC59, Concentration 198.0 uM, Number of replicates 2.0, Standard deviation 1.5146538856468006 %",93.1%
same,inhibition,"PRVABC59, Concentration 200.0 uM, Number of replicates 1.0",97.4%
